Compounds with a hit are over-represented: about 5.7% of the library has one in this group of screens.
HEK293 tox = cytotoxic in the GLP-1 receptor inverse agonist counter-screen; AID 624418; HEK293 cAMP-luciferase reporter cells, luminescence, 24 h; Potency, µM (series often up to 38.3 µM), for inactives: at the top dose activity change, negative = inhibition, actives largely listed as inhibitors; 0.13% of 410,000 active;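 further: loss of luciferase light is scored as toxicity; potency means the concentration at half of the fitted maximal effect; on the % scale 0 is the no-effect control and ±100 the full control effect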
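1536-well qHTS counterscreen of the MLSMR; 200 cells/uL, 12 h pre-incubation, 23 nL cpd, 24 h at 37 deg C 5% CO2, luciferase detection reagent, 12 min RT, luminescence. Inhibition = undesired.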
GLP1R ag = activates the human GLP-1 receptor | HEK293 GLP-1R CRE-luciferase, luminescence, 4-6 h; cells express a hypersensitive GLP-1R form | 0.007% of 380,000 active | Potency, µM (top dose mostly 45.6 µM), for inactives: at the top dose activation, most hits filed as activators | P43220; further: potency means the concentration at half of the fitted maximal effect; % of control where 0% means no effect
Target sequence (P43220 whole entry, looked up): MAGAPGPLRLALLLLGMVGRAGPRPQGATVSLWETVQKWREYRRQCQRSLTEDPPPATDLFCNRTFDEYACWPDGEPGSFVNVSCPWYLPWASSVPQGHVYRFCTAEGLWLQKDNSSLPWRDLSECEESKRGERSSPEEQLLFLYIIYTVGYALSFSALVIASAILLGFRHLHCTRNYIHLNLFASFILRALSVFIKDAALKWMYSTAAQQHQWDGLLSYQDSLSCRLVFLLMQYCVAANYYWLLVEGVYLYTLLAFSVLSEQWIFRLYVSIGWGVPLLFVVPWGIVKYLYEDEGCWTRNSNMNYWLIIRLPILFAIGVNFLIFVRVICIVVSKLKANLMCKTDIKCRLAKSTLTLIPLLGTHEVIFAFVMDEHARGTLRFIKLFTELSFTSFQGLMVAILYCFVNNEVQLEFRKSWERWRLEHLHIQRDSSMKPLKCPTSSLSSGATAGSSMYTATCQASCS
D3 ag = agonists of human D3 dopamine receptor | D3R DiscoveRx beta-arrestin cells, luminescence, 90 min | max activation, % | 0.58% of 410,000 active | AID 652048; in the data active means max activation above about 30%; further: 0% is about no effect
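Agonist mode: compounds and dopamine controls were applied to plated cells for 90 min at 37 degrees C after an overnight attachment at 1500 cells/well. Luminescent read-out followed 30 - 60 minutes at room temperature with DiscoveRx detection reagent.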
DRD3 antagonist = D3 dopamine receptor (human) antagonism | P35462 | D3R cells, DiscoveRx beta-arrestin luminescence, antagonist mode; hits give low values | max response, negative = inhibition, % | 2.5% of 360,000 active | AID 652054; in the data active means max response below about -50%; inconclusive means no clear call, values can overlap the other calls; further: on the % scale 0 is the no-effect control and ±100 the full control effect
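Cells plated overnight at 1500 cells/well, then exposed to library compounds with dopamine controls for 90 minutes at 37 degrees C. DiscoveRx reagent added for 30–60 minutes at room temperature; luminescence read, quantitative HTS format.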
GLP-1R inv ag = GLP-1 receptor (human) inverse agonism; P43220; 1.6% of 410,000 active; HEK293 GLP-1R CRE-luciferase, luminescence, 24 h; GLP-1R form is constitutively active; Potency, µM (series often up to 38.3 µM), for inactives: at the highest dose activity change, negative = inhibition, actives largely listed as inhibitors; further: potency means the concentration at half of the fitted maximal effect; on the % scale 0 is the no-effect control and ±100 the full control effect; nearly all actives have a fitted effect of over 55% in size
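Constitutively active GLP-1R drives a cAMP-responsive luciferase in stably transfected HEK293 cells; test compounds are added after overnight (12 h) attachment and left 24 hr, and signal loss in luminescence marks inhibition.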
ClpP mod = qHTS Assay for Activators of ClpP | purified B. subtilis ClpP, FRET peptide cleavage, 20 min | Potency, µM (series often up to 57.5 µM), without a hit: at the top dose activity change, negative = active | 1.9% of 340,000 active; active means well fitted falling curve with a large enough effect; inconclusive means small, poorly fitted or top-dose-only effect; inactive means no such curve, though single readings can be large or run the other way; further: potency means the concentration at half of the fitted maximal effect; the source files actives as falling curves though it sought activators and does not explain the sign; nearly all actives have a fitted effect of over 65% in size
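Purified B. subtilis ClpP, 10 microg/mL final in Tris/HCl pH8 with KCl, BSA, glycerol and Tween-20, cleaved an Abz/nitrotyrosine-quenched decapeptide. Fluorescence (ex 320, em 430) was read at 0 and 20 min at room temperature. Delta was normalized to 5.8 microM ADEP and DMSO/no-enzyme controls.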
* hit, by the source's call; ! = a repeat was not active; [ ] = another dose, or the depositor's remark. Unless noted, the call rests on the fitted dose curve; in most records, active means well fitted curve in the direction sought with a large enough effect; inconclusive means small, poorly fitted or top-dose-only effect, or another doubt; inactive means no such curve, though single readings can be large; an effect the other way counts as inactive or inconclusive.

COc1ccc(Cl)cc1NC(=O)c1sc2nc3c(cc2c1N)N1CCC3CC1 was read as HEK293 tox 24.6%, D3 ag 4.3, GLP-1R inv ag 16.3% and ClpP mod -14.3%.
For Cc1cccc(NC(=O)c2cc3c(=O)n4ccccc4nc3n2C)c1C the results were HEK293 tox -6.0%, D3 ag 10.1, GLP-1R inv ag -28.9% and ClpP mod inconclusive.
Screening CCN1/C(=C/C(C)=C/c2sc3ccccc3[n+]2CC)Sc2ccccc21 returned HEK293 tox 12.6µM*, GLP1R ag -0.6%, D3 ag -9.1, DRD3 antagonist -58.9*!, GLP-1R inv ag inconclusive and ClpP mod 0.9%.
Cc1cccc(OCCNc2ncccc2[N+](=O)[O-])c1 was read as HEK293 tox 5.9%, GLP1R ag inconclusive, D3 ag -8.2, DRD3 antagonist 42.7, GLP-1R inv ag 2.3% and ClpP mod 1.6%.
`C=CCC[C@@H](Cc1ccc(F)cc1)C(=O)OC[C@@H](NC(=O)[C@@H](CC=C)CC(=O)N[C@H](CO)Cc1ccccc1)C(C)(C)C` gave HEK293 tox 0.0%, GLP1R ag -2.1%, D3 ag -16.3, DRD3 antagonist -63.2*, GLP-1R inv ag inconclusive and ClpP mod 1.9%.
For Cn1c(=O)oc(=O)c2ccccc21 the results were HEK293 tox 4.9%, GLP1R ag -0.4%, D3 ag 31.1*, DRD3 antagonist 3.6 and GLP-1R inv ag 5.7%.
`COc1ccccc1C(=O)C1CCCN(Cc2cnc(C)s2)C1` (stereo unspecified) gave HEK293 tox 3.6%, GLP1R ag 5.6%, D3 ag -9.7, DRD3 antagonist 2.8, GLP-1R inv ag -20.7% and ClpP mod -3.8%.
For O=C(c1ccccc1)c1nn(-c2ccc(Cl)cc2)c(=O)cc1C(F)(F)F the results were HEK293 tox inconclusive, GLP1R ag 30.3%, D3 ag -5.1, DRD3 antagonist -15.7, GLP-1R inv ag 3.98µM* and ClpP mod -15.2%.
For CCC(=O)Nc1ccc(C(=O)NNC(=O)c2cc([N+](=O)[O-])cc([N+](=O)[O-])c2)cc1 the results were HEK293 tox -0.1%, GLP1R ag 10.7%, D3 ag -3.6, DRD3 antagonist -14.2 and GLP-1R inv ag 26.4%.
CN(C)C(=O)Oc1ccc(OC(=O)N(C)C)cc1 was read as HEK293 tox 1.6%, GLP1R ag -1.6%, D3 ag 3.1, DRD3 antagonist -4.7, GLP-1R inv ag 4.8% and ClpP mod 1.3%.
Screening O=C(Cc1ccccc1)N1CCN(Cc2ccc([N+](=O)[O-])cc2)CC1 returned HEK293 tox 1.9%, GLP1R ag 0.8%, D3 ag -7.4, DRD3 antagonist 0.6, GLP-1R inv ag -3.2% and ClpP mod -0.8%.
`CSc1ccccc1C(=O)C1CCCN(Cc2ccccn2)C1` (stereo unspecified) gave HEK293 tox -26.2%, GLP1R ag -0.7%, D3 ag -15.9, DRD3 antagonist 0.3 and GLP-1R inv ag -24.3%.
`CN(C)S(=O)(=O)c1ccc(C(=O)NCCSc2c(-c3ccccc3)[nH]c3ccccc23)cc1` gave HEK293 tox -5.5%, D3 ag -2.8, GLP-1R inv ag inconclusive and ClpP mod -13.0%.
Screening Cn1cc(SCC(=O)Nc2nc3ccccc3s2)c2ccccc21 returned HEK293 tox inconclusive, GLP1R ag -13.9%, D3 ag -5.3, DRD3 antagonist 0.0, GLP-1R inv ag 10µM* and ClpP mod 2.8%.
Screening O=C1c2ccccc2-c2n[nH]c(=O)c3ccc(N4CCCCC4)c1c23 returned HEK293 tox inconclusive, GLP1R ag 9.9%, D3 ag 0.8, DRD3 antagonist -9.1 and GLP-1R inv ag 66.8%.
`CCc1ccc(OCC(=O)NC(NC(=S)Nc2ccccc2C)C(Cl)(Cl)Cl)cc1` (stereo unspecified) gave HEK293 tox inconclusive, GLP1R ag -1.1%, D3 ag -20.2, DRD3 antagonist -56.5*, GLP-1R inv ag inconclusive and ClpP mod inconclusive.

Screens: PubChem, National Center for Advancing Translational Sciences (NCATS)
